According to PubChem BioAssay (NCI):
This is part of a sample that, as a whole, favours compounds with a hit. Of some 83,000 tested, about 20% had one in any assay.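 Compound tested at a single concentration for 48 hours in 96-well plates; a percent growth value below 10 was scored as active.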 A number with no mark means an inactive call. Calls of active or inactive are those of the source.

Assays:
Assay in all cases: NCI-60 one-dose screen, 48 h (100 = growth as untreated, 0 = no growth, -100 = all killed)
Details in all cases: 10 µM unless noted
[1] = tested on: SK-MEL-2 melanoma
[2] = tested on: EKVX NSCLC
[3] = tested on: SN12C renal
[4] = tested on: UO-31 renal
[5] = tested on: TK-10 renal
[6] = tested on: ACHN renal
[7] = tested on: CAKI-1 renal
[8] = tested on: A498 renal
[9] = tested on: MOLT-4 leukemia

| SMILES | growth [1] | growth [2] | growth [3] | growth [4] | growth [5] | growth [6] | growth [7] | growth [8] [%] | growth [9] |
| --- | --- | --- | --- | --- | --- | --- | --- | --- | --- |
| N/C(=N\c1nc2ccccc2s1)NC(=O)Nc1cccc(Cl)c1 | 28.9% | 49.7% | 40.9% | 46.8% | 69.2% | 44.7% | 23.9% | 10.7 | 31.1% |
| CC(C)(C)c1ccc(/C=C/C(=O)Nc2ccc(O)cc2)cc1 | 94.6% | 89.2% | 61.8% | 31.6% | 103% | 60.6% | 61.7% | 103 | 29.4% |
| N=C(N)c1ccc(-c2ccc(-c3cncc4ccccc34)s2)s1 | 79.3% | -65.7% (active) | -63% (active) | -76.6% (active) | -93.5% (active) | -88.5% (active) | -91.4% (active) | 70.2 | -50.3% (active) |
| Cc1cccc(Cc2cnc(NC(=O)c3ccc4nnsc4c3)s2)c1 | 82.7% | 87.4% | 92.9% | 78.5% | 80.9% | 70.3% | 60.2% | 106 | 90.2% |
| CNS(=O)(=O)c1n[nH]nc1-c1cc(C(C)(C)C)c(O)c(C(C)(C)C)c1 | 104% | 89.8% | 103% | 84.2% | 111% | 98.7% | 95.1% | 100 | 96.9% |
| CCN(CC)CCN1CC(O)=C(c2nc(-c3ccc(Cl)cc3)cs2)C1=N | 100% | 82.8% | 64.5% | -24.7% (active) | 89.2% | 42.5% | 43.2% | 56.5 | 1.18% (active) |
| CN(Cc1cnc2nc(N)nc(N)c2n1)c1ccc(C(=O)N[C@@H](CCc2nn[nH]n2)c2nn[nH]n2)cc1 | 75.3% | 85.7% | 36% | 43.1% | 56.4% | 33.6% | 29.3% | 97.2 | 28.2% |
| O=C(Nc1ccc(Nc2ccncc2)cc1)c1ccc(C(=O)Nc2ccc(Nc3ccncc3)cc2)cc1 | 53.7% | 91.8% | 88.1% | 89.4% | 137% | 97.2% | 81.6% | 117 | 71.5% |
| CC/C=C\C[C@H](O)C/C=C1/C(=O)C=C[C@@H]1C/C=C\CCCCO | 62.5% | 69.3% | -15.9% (active) | -74.2% (active) | 5.32% (active) | -69.3% (active) | 0.105% (active) | 100 | 8.39% (active) |
| NC(=N\N=C/c1ccccc1[N+](=O)[O-])/C(N)=N\N=C/c1ccccc1[N+](=O)[O-] | 98.4% | 98.5% | 108% | 116% | 99.6% | 109% | 95.2% | 85.9 | 113% |
| Cc1ccc2[nH]c(=O)c3c(c2c1)OC(N)=C(C#N)C31c2cc(Br)ccc2-c2ccc(Br)cc21 | 77.1% | 60.3% | 82.7% | 58.3% | 84.2% | 62.3% | 49.1% | 79.7 | 62.3% |
| CN(C)CC1=NC2SC=C(c3ccccc3)C2C(=O)N1CC#N (stereo unspecified) | 104% | 95.9% | 109% | 13.2% | 95.3% | 104% | 97.5% | 103 | 82% |
| Cc1ccc2nc(NC(=O)CSc3nc(-c4ccccc4)c(C#N)c(=O)n3Cc3ccccc3)sc2c1 | 85.7% | 90.2% | 92% | 67.4% | 119% | 92.6% | 69% | 85.7 | 93.8% |
| C=C(C)[C@@H]1CC[C@]2(C(=O)NC3CCCCC3)CC[C@]3(C)[C@H](CC[C@@H]4[C@@]5(C)CCC(=O)C(C)(C)[C@@H]5CC[C@]43C)[C@@H]12 | 95% | 93.9% | 86% | 76.1% | 95.2% | 99.8% | 76.6% | 83.3 | 88% |
| Cc1ccc(-c2cc(-c3ccccc3C)[nH]c(=O)c2C#N)s1 | 110% | 96.9% | 91.8% | 71.7% | 92.1% | 90.7% | 82.9% | 77.5 | 93.3% |
| CC(CN1CCCCC1)C(=O)c1ccccc1 (stereo unspecified) | 102% | 104% | 105% | 92.4% | 96.7% | 107% | 101% | 84 | 106% |
| Cn1c2c(c3ccc(Cl)c(Cl)c31)C(C#N)C1(CCNCC1)NC2=O (stereo unspecified) | 11.5% | 46.2% | 44.2% | 31.7% | 38.3% | 26.8% | 29.6% | 44.9 | 15.6% |
| NC1=NCc2nc3ccccc3c(=O)n2C1 | 92.8% | 107% | 98% | 70.1% | 106% | 99.5% | 92.7% | 110 | 91.2% |
| CC1SC(c2ccc(OCc3ccccc3)cc2)N(NC(=O)C(O)(c2ccccc2)c2ccccc2)C1=O (stereo unspecified) | 74.4% | 47% | 85.6% | 54.6% | 58.6% | 55.3% | 44.3% | 55.8 | 28.7% |
| O=c1c2c3c(sc2n2c(-c4cc(-c5ccccc5)nn4-c4ccccc4)nnc2n1Cc1ccccc1)CCCC3 | 102% | 101% | 98% | 36.7% | 126% | 106% | 20.9% | 141 | 19.1% |
| CC(=O)c1ccc(NCC(=O)Nc2ccccn2)cc1 | 105% | 101% | 106% | 86.4% | 146% | 103% | 87.9% | 104 | 100% |
| CCOC(CN=Cc1cc(C)c2[nH]c3ccccc3c2c1C)OCC | 91.4% | 105% | 99.1% | 94.3% | 83.3% | 106% | 105% | 37.5 | 81.2% |
| COc1cc2c(cc1-c1c(C)noc1C)ncc1nc(C3CCCCC3)n(C3CCC(OC(F)F)CC3)c12 (stereo unspecified) | 6.6% (active) | 41.1% | 52.7% | 8.28% (active) | 24.1% | 37.4% | 42.7% | 28.3 | 18.4% |
| Cc1ccc(Cc2cnc(NC(=O)c3ccc4noc(-c5ccccc5)c4c3)s2)cc1 | 99.7% | 79.1% | 85.9% | 81.9% | 109% | 99% | 78.2% | 102 | 90.2% |
| COc1ccc(Cl)cc1NC(=O)C(Br)C(Br)C(=O)O (stereo unspecified) | -24.7% (active) | 90.9% | 59.3% | 71.2% | 111% | 78.7% | 96.3% | 86.6 | 16.9% |
| NC(=N\N=C/c1cccc([N+](=O)[O-])c1)/C(N)=N\N=C/c1cccc([N+](=O)[O-])c1 | 75% | 79.5% | 86.8% | 107% | 27.6% | 94% | 53.8% | 61.5 | 86% |
| CC(=O)OC1CCC2(C)C(=CC3C4CCC(=O)C4(C)CCC32)C1 (stereo unspecified) | 93% | 109% | 96.4% | 96.2% | 108% | 101% | 101% | 154 | 103% |
| Cc1cc(Cl)ccc1Nc1nc(C(F)(F)F)ccc1C(=O)N/N=C/c1ccc(N(C)C)cc1 | -6.44% (active) | 26.3% | 57.7% | 22.7% | 25.8% | 24.6% | 22.6% | 34.7 | 12.8% |
| Cc1ccc(C(=O)COc2cccc(/C=C3\Oc4ccccc4C3=O)c2)cc1 | 105% | 97.1% | 105% | -37.1% (active) | 114% | 97.6% | 47.6% | 147 | 73.8% |
